Values joined by “and” are separate entries in the source; they are usually repeats but may differ in a detail not shown here. Identical values can stand only once. Inconclusive results are not listed. A call without a number means that no potency is given here. Values without a mark were called inactive. Active and inactive are the calls of the source. Calls follow the shape of the dose curve; as a rule, active = well fitted inhibition curve with a large enough effect in the repeat runs; inconclusive = weak or mixed curves; inactive = flat fitted curve, though single readings scatter.
Potency is read from the fitted curve at half-maximal effect.

Chain of Voltage-gated inwardly rectifying potassium channel KCNH2 (Homo sapiens) (Q12809 whole entry, looked up): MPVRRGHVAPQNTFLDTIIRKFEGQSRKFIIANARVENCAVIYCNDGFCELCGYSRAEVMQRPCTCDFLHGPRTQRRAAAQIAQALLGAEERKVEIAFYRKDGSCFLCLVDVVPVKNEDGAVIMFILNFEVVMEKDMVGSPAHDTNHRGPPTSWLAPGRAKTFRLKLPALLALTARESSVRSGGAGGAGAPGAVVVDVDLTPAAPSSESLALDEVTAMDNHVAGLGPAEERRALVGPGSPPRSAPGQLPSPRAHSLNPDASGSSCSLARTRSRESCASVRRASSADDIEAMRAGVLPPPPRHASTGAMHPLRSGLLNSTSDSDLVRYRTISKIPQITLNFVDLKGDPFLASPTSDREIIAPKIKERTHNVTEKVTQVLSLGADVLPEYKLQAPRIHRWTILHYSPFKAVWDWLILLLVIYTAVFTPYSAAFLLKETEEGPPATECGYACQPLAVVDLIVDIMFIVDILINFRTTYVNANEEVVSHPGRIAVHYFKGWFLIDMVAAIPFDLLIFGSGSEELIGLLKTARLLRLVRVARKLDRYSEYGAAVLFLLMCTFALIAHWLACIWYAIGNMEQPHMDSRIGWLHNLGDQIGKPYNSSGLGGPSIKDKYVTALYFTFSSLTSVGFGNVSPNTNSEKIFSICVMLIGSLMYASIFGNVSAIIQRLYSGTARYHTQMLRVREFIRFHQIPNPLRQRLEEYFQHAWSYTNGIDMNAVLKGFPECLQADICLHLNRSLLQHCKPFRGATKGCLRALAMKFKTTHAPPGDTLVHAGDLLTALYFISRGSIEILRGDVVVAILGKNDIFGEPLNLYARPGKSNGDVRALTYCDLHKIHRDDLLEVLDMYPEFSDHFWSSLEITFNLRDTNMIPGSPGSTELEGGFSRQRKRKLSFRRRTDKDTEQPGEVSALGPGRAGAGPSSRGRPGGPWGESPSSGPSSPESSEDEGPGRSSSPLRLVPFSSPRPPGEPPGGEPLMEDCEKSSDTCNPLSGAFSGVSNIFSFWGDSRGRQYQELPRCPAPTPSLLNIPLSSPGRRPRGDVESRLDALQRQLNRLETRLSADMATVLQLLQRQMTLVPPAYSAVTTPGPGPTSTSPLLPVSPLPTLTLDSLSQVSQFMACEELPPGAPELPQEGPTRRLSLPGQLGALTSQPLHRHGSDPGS

This test addresses Voltage-gated inwardly rectifying potassium channel KCNH2 (Homo sapiens) (UniProt Q12809). Put plainly: Human Ether-a-go-go-Related Gene (hERG) channel small molecule antagonists: fluorescence cell-based qHTS assay (AID 1671200). Also: nearly all actives have a fitted effect of over 50% in size. The conditions noted are these: hERG-U2OS cells, FluxOR thallium flux fluorescence; series mostly up to 76.8 µM; activity change, negative = inhibition: at the top concentration. The text has this: National Center for Advancing Translational Sciences [NCATS]
U.S. Environmental Protection Agency [EPA]
National Institutes of Environmental Health Sciences [NIEHS]
National Toxicology Program [NTP]
U.S. Food and Drug Administration [FDA]
Mutations in the hERG channel cause Long QT (LQT) syndrome. LQT syndrome is a cardiac disorder which can cause ventricle arrhythmia and sudden death. Additionally, compounds which block the hERG channel can cause acquired LQT syndrome. Several FDA approved drugs have been removed from the market due to their hERG blocking activity. A cell-based hERG channel inhibition assay can be used to screen chemical compounds that inhibit hERG channel. This assay measures hERG channel activity using thallium ions as surrogate ions to measure potassium into the cells.
Tox21 Assay Protocol Summary:
hERG-U2OS cells were resuspended in culture medium and dispensed into 1536-well, black wall/clear-bottom plates at 1000cells/well/3uL using a Multidrop Combi dispenser (Thermo Fisher, Waltham, MA). After plates were incubated at 37 C overnight, 3 uL of Loading Buffer provided by FluxOR II Potassium Ion Channel Assay kit (Thermo, Carlsbad, CA) was added to each well. The assay plates were then incubated at room temperature in the dark for 1h. […] After the assay plates were incubated at room temperature for 10 min, 1 uL of Stimulus Buffer provided by FluxOR II Potassium Ion Channel Assay kit was added into each well and fluorescence intensity (480nm excitation/540nm emission) was continuously measured for 2 min at 1 second intervals using a Functional Drug Screening System (FDSS) 7000EX kinetic plate reader (Hamamatsu, Japan).
(Block of hERG is tested as a sign of cardiac risk.)
As for `[Na+]`, the Potency entry is “inactive”. On the same count and under the same terms, as for `C[N+](C)(C)CCO`, the entry is “inactive”; as for `IC(I)I`, “inactive”; as for `Cc1ccc2c(c1)C(=O)OC2=O`, “inactive”. On the same count and under the same terms, the entry for `C=C[Si](OCCOC)(OCCOC)OCCOC` is “inactive”; for `Nc1ccc2c(O)cc(S(=O)(=O)O)cc2c1` it is “inactive”. Regarding `O=Cc1ccccc1C=O`, the Potency entry is “inactive”.

Regarding `CCCCCC=O`, the Potency entry is “inactive”. Same read-out and setting: the entry for `CNC[C@H](O)c1ccc(O)c(O)c1` is “inactive”; for `O=S1(=O)CCCO1` it is “inactive”; for `C=CN1CCCC1=O` it is “inactive”.

Turning to `Brc1nc2ccccc2s1`, the Potency entry was “inactive”.

Turning to `CC1(C)C(C=C(Cl)Cl)C1C(=O)OCc1cccc(Oc2ccccc2)c1` (stereo not given), the “activity change, negative = inhibition” value was -24.4%.

`CCC(Cc1c(I)cc(I)c(N)c1I)C(=O)O` (stereo not given): the Potency result is “inactive”. As for `Cc1ccc(/C(=C\CN2CCCC2)c2ccccn2)cc1`, the Potency was 18.3 µM (active) and 10.7 µM (active).

For the molecule `Cc1ccc(C(C)(C)C)c(O)c1`, the “activity change, negative = inhibition” value is -24.9%.

Consider `Cc1ccc(C(C)(C)C)cc1`, for which the Potency entry is “inactive”. The same measure, in the same setting: as for `OCCNCCO`, the entry is “inactive”; as for `CCCCCCCCCCCCCO`, “inactive”; as for `c1ccc2c(c1)ccc1ncccc12`, “inactive”. The same measure, in the same setting: the entry for `COc1ccc(C(=O)c2ccccc2O)c(O)c1` is “inactive”; for `CC1(C)OC(=O)NC1=O` it is “inactive”. Regarding `Oc1ccc(C(c2ccc(O)cc2)C(Cl)(Cl)Cl)cc1`, the “activity change, negative = inhibition” value is -9.02%.

With `CC(=O)[C@H]1CC[C@H]2[C@@H]3CC=C4C[C@@H](O)CC[C@]4(C)[C@H]3CC[C@]12C`, the Potency result is “inactive”.

For `CN(C)C`, the Potency result was “inactive”. The same measure, in the same setting: the entry for `NCCN` is “inactive”. `CCC(=O)O[C@H]1[C@H](O[C@@H]2[C@@H](C)[C@H](O[C@H]3C[C@@](C)(OC)[C@@H](O)[C@H](C)O3)[C@@H](C)C(=O)O[C@H](CC)[C@@](C)(O)[C@H](O)[C@@H](C)C(=O)[C@H](C)C[C@@]2(C)O)O[C@H](C)C[C@@H]1N(C)C`: the “activity change, negative = inhibition” value is -12.8% [at 35.3 µM]. As to `FC(F)(F)C(Cl)Br` (stereo not given), the Potency result was “inactive”.

Consider `Clc1ccc(Sc2cc(Cl)c(Cl)cc2Cl)cc1`, for which the Potency result is “inactive”.

On to `CCCCCC1C(=O)CCC1CC(=O)OC` (stereo not given), for which the Potency result was “inactive”. In the case of `CC(C)(C)c1cccc(C(C)(C)C)c1O`, the Potency is 24 µM (active). As to `C=C1C[C@H]2[C@@H]3C=C(C)C4=CC(=O)CC[C@]4(C)[C@H]3CC[C@]2(C)[C@@]1(OC(C)=O)C(C)=O`, the Potency entry was “inactive”.

Turning to `Nc1ccc(O)c(N)c1`, the “activity change, negative = inhibition” value is 13.4%. With `CC1(C)NC(=O)N(c2ccc([N+](=O)[O-])c(C(F)(F)F)c2)C1=O`, the Potency entry is “inactive”.

As for `Nc1cc([N+](=O)[O-])ccc1C(=O)O`, the Potency entry is “inactive”.

For the molecule `CCCCCCCCCCC(CO)CCCCCCCC` (stereo not given), the Potency result was “inactive”. Same read-out and setting: the entry for `COc1ccc2nc(N)sc2c1` is “inactive”; for `CC(C)=CCO` it is “inactive”; for `O=C(O)c1cc(=O)[nH]c(=O)[nH]1` it is “inactive”.

On to `CCCN1C=CN(C)C1`, for which the Potency entry was “inactive”.

The values above are taken from PubChem BioAssay (Tox21).
